Records with an inconclusive call do not appear. Entries that show only a call come without a potency. Active and inactive are the calls of the source. The call rests on the fitted dose curve; in most records, active means well fitted inhibition curve with a large enough effect; inconclusive means small, poorly fitted or top-dose-only effect; inactive means flat fitted curve, though single readings scatter.
assay: Cytometry Cell-Based qHTS for Inhibitors of the mTORC1 Signaling Pathway in MEF cells (AID 2668); conditions: mTORC1 pathway readout; series mostly up to 38.3 µM;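 further: Tsc2-/- p53-/- mouse embryonic fibroblasts stably re-expressing wild-type Tsc2; percent cells positive for phospho-rpS6 Ser235/236 relative to propidium iodide stain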
How it was run: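 WT MEFs (Tsc2-/-, p53-/- stably re-expressing WT Tsc2) in DMEM + 10% FBS received compounds 24 hrs after plating, for 24 hrs at 37 degree Celsius. Fixed cells stained with Alexa-488 anti-phospho-rpS6 Ser235/236 and propidium iodide; laser-scanning cytometry read-out.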

| SMILES | Potency |
| --- | --- |
| C[N+]1(C)CCOC(O)(c2ccc(-c3ccc(C4(O)C[N+](C)(C)CCO4)cc3)cc2)C1 (centres undefined) | inactive |
| COc1ccc2[nH]cc(CCN)c2c1 | inactive |
| NC(CCCCCP(=O)(O)O)C(=O)O (centres undefined) | inactive |
| CC(C)NP(=O)(NC(C)C)OP(=O)(NC(C)C)NC(C)C | inactive |
| C[C@]12Cc3cn4c(nc3C=C1CCC1C2CC[C@@]2(C)[C@H]1CC[C@@]2(O)C#N)nc1ccccc14 (some centres undefined) | inactive |
| CCCN1CC[C@@H]2c3cc(O)ccc3CC[C@@H]21 | inactive |
| NCCCP(=O)(O)O | inactive |
| C[N+](C)(C)CCOC(=O)CBr | inactive |
| C=CCN1C[C@@H](C)N([C@H](c2ccc(C(=O)N(CC)CC)cc2)c2cccc(OC)c2)C[C@@H]1C | inactive |
| Cc1o[nH]c(=O)c1CC(N)C(=O)O (centres undefined) | inactive |
| C[N+](C)(C)CC#CCN1CCCC1=O | inactive |
| NC(C(=O)O)c1cc(=O)[nH]o1 (centres undefined) | inactive |
| O=C(O)c1cc[c]([Hg][Cl])cc1 | inactive |
| C[Se]C[C@H](N)C(=O)O | inactive |
| CO[C@H]1CC=C2CCN3CCC4=C(CC(=O)OC4)[C@]23C1 | inactive |
| COc1ccc(CNC(=O)/C=C/c2ccc3[nH]cc(CCN(C)C)c3c2)cc1 | inactive |
| COc1ccc(OC)c(C(O)C(C)N)c1 (centres undefined) | inactive |

| SMILES | Potency |
| --- | --- |
| CC12NC(Cc3ccccc31)c1ccccc12 (centres undefined) | inactive |
| NC(=O)c1ccc(OCC(O)CN2CC=C(c3ccc(F)cc3)CC2)cc1 (centres undefined) | inactive |
| C=CCN1CC[C@]23c4c5ccc(O)c4O[C@H]2/C(=N/NC(=O)c2ccccc2)CC[C@@]3(O)[C@H]1C5 | inactive |
| CC(=O)NBr | inactive |
| CN1CCc2cccc(Cl)c2CC1 | inactive |
| CN(C(=O)Cc1ccc(Cl)c(Cl)c1)C(CN1CCCC1)c1cccc(OCC(=O)O)c1 (centres undefined) | inactive |
| C[C@@H]1O[C@H](C[N+](C)(C)C)CS1 | inactive |
| CCCN(CCC)C1CCc2cccc(O)c2C1 (centres undefined) | inactive |
| C[C@H](Cc1ccc2c(c1)OC(C(=O)O)(C(=O)O)O2)NC[C@H](O)c1cccc(Cl)c1 | inactive |
| CC(Cc1ccc(OCC(=O)O)cc1)NCC(O)c1cccc(Cl)c1 (centres undefined) | inactive |
| NCCc1ccc(S(=O)(=O)F)cc1 | inactive |
| Clc1ccc(N2CC3CCC(C2)N3)nn1 | inactive |
| NC(=O)c1cc(N2CC2)c([N+](=O)[O-])cc1[N+](=O)[O-] | inactive |
| O=S1(=O)N(CCN2CC=C(c3c[nH]c4cc(F)ccc34)CC2)c2cccc3c2N1CCC3 | inactive |
| NC(Cc1ccc(N(CCCl)CCCl)cc1)C(=O)O (centres undefined) | inactive |
| N[C@@H](CCl)C(=O)O | inactive |
| NC(N)=NOCC[C@H](N)C(=O)O | inactive |

Source: PubChem BioAssay (NCATS)
